Screening data deposited in PubChem by National Center for Advancing Translational Sciences (NCATS).
GLS inhibitor: inhibitors of human glutaminase (GLS); O94925; GLS enzymatic activity, qHTS titration; Potency, µM (doses to about 45.5 µM), for the others: at the highest dose activity change, negative = inhibition, usual class: inhibitors; actives 0.21% (n = 410,000); AID 624170; note: potency is the fitted concentration of half-maximal effect; % is set by controls: 0 for no effect and ±100 for the full control effect
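hKGA in 45 mM KH2PO4 (pH 8.2), 0.02% Tween-20 with compound, then 1mM L-Glutamine (stock as added) plus glutamate oxidase/HRP/Amplex red coupling mix. Fluorescence read initially and after 30 min at RT; signal change reflects glutamate formation.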
GLP1R inv ag: acts as inverse agonist at human GLP-1 receptor | P43220 | HEK293 GLP-1R CRE-luciferase, luminescence, 24 h; GLP-1R form is constitutively active | Potency, µM (highest dose often 38.3 µM), for the others: at the highest dose activity change, negative = inhibition, actives largely listed as inhibitors | actives 1.6% (n = 410,000); note: potency is the fitted concentration of half-maximal effect; % is set by controls: 0 for no effect and ±100 for the full control effect; nearly all actives have a fitted effect of over 55% in size
Target sequence (P43220 whole entry, looked up): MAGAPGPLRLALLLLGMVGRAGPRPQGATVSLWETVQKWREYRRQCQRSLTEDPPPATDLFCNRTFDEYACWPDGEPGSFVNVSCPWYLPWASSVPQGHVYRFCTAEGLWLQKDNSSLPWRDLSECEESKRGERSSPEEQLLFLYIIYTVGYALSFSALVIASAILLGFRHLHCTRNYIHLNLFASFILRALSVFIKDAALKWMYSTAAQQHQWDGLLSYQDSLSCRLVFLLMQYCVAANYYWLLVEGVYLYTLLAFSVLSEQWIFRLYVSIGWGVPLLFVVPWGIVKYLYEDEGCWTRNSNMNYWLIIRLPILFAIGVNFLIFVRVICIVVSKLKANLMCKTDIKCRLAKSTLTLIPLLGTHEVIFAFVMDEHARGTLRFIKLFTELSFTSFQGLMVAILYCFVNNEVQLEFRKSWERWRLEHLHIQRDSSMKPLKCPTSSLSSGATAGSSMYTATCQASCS
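qHTS in 1536-well format: reporter HEK293 cells expressing constitutive GLP-1R activity in DMEM + 10% Nu serum, 24 hr with compounds at 37 deg C, luminescence read after 12 min with detection reagent.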
GLP1R cytotox: cytotoxicity in counter-screen for GLP-1R inverse agonists. HEK293 cAMP-luciferase reporter cells, luminescence, 24 h. Potency, µM (series often up to 38.3 µM), for inactives: top-dose activity change, negative = inhibition, actives largely listed as inhibitors. actives 0.13% (n = 410,000);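 note: loss of luciferase light is scored as toxicity; potency is the fitted concentration of half-maximal effect; % is set by controls: 0 for no effect and ±100 for the full control effect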
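Quantitative HTS format, 1536 wells, 200 cells/uL seeded. Compounds: 23 nL, 24 h, 37 °C. Detection: luciferase reagent, luminescence at 12 min RT; decreased signal taken as cytotoxic.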
KCNH2 WT inh: KCNH2 (human, wildtype) channel inhibition | activity change, % at 1.84 µM | U2OS, BacMam KCNH2, thallium flux FluxOr; hits give low values | actives 0.37% (n = 340,000) | Q12809;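 active = maximum activity change below -70%; inconclusive = maximum activity change between -70% and -50%; inactive = maximum activity change above -50%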; note: % is set by controls: 0 for no effect and ±100 for the full control effect
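U2OS cells transduced with wild-type KCNH2 virus are loaded with FluxOr dye for 45 min, and thallium flux is measured in kinetic reads before and after stimulation buffer. Rate constants are normalized to DMSO controls.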
KCNH2 3.1 inh: blocks the human KCNH2 3.1 channel isoform; U2OS KCNH2 3.1, thallium flux FluxOr; hits give low values; activity change, % (tested at about 1.8 µM); actives 0.95% (n = 340,000);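 active = maximum activity change below -70%; inconclusive = maximum activity change from -70% to -50%; inactive = maximum activity change above -50%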;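 note: thallium influx rate constant from kinetic fluorescence after stimulation buffer; % is set by controls: 0 for no effect and ±100 for the full control effect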
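FluxOr-based Tl+ influx in U2OS cells transduced with KCNH2 3.1 virus; rate constants normalized to DMSO controls.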
GLP1R ag: activates the human GLP-1 receptor. P43220. HEK293 GLP-1R CRE-luciferase, luminescence, 4-6 h; cells express a hypersensitive GLP-1R form. Potency, µM (top dose mostly 45.6 µM), without a hit: at the highest dose activation, actives largely listed as activators. actives 0.007% (n = 380,000). AID 624172; note: potency is the fitted concentration of half-maximal effect; % of control where 0% means no effect
* hit, by the source's call; ? = inconclusive; · = no result shown; [ ] = dose if it differs, or a comment. Hits are enriched below; roughly 2.8% of the tested compounds scored in any of these assays. Unless noted, calls come from the whole dose curve; as a rule, active = well fitted curve in the direction sought with a large enough effect; inconclusive = small, poorly fitted or top-dose-only effect, or another doubt; inactive = no such curve, though single readings can be large; an effect the other way counts as inactive or inconclusive.

SMILES	GLS inhibitor	GLP1R inv ag	GLP1R cytotox	KCNH2 WT inh	KCNH2 3.1 inh	GLP1R ag
CCN(c1ccc(C)cc1)S(=O)(=O)c1nnc(NC(=O)C2CCCCC2)s1	-11%	-1%	1%	·	·	·
CCN(CCNC(=O)C1CCN(Cc2nc(-c3ccc(Cl)cc3)oc2C)CC1)c1ccccc1	16%	2.5µM*	?	-29	-72*	-5%
CCOc1ccc(CC(=O)Nc2ccc3nc(N4CCCCC4)cc(C)c3c2)cc1OCC	1%	?	-5%	·	·	·
Cc1ccc(C(c2cc(Cl)c3cccnc3c2O)N2CCN(C)CC2)cc1 (centres undefined)	?	?	55%	0	-42	9%
O=C1CCN(CCc2ccccc2)CCN1[C@H](CSc1ccc(Br)cc1)c1ccccc1	3%	-16%	-15%	-170*	-113*	-1%
COc1ccc(CNCCC(c2ccc(OC(C)C)cc2)c2ccccc2OC)cc1OC (centres undefined)	-6%	?	?	-45	-82*	16%
COc1ccccc1NC(=O)CC(c1ccc(OC(C)C)cc1)c1ccccc1OC (centres undefined)	1%	11µM*	5%	34	-3	-2%
CCOc1ccc(N(CC(=O)NC2CCCCC2)C(=O)CCC(=O)Nc2nccs2)cc1	9%	2%	0%	5	-91*	7%
CCOC(=O)C1CCN(C(=O)c2nn(-c3ccc(OC)c(Cl)c3)c(=O)c3c2c2ccccc2n3C)CC1	4%	8%	0%	·	·	·
CN(C)c1ccc(N=NS(=O)(=O)O)cc1	19%[99.4 µM]	·	·	·	·	-2%[96 µM]
COC(=O)Cc1ccc(NC(=O)c2ccc(C(C)(C)C)cc2)cc1	-4%	4.5µM*	?	-10	12	-1%
CCOn1c(=O)c(-c2ccc(Cl)cc2)[n+]([O-])c2ccccc21	-14%	9%	-5%	-9	-6	-8%
C#CCn1c(S(=O)(=O)Cc2ccc(F)cc2)nc(-c2ccccc2)c1-c1ccccc1	0%	5.6µM*	4%	3	-21	-3%
O=C(Nc1cccc(Cl)c1)Nc1csc([N+](=O)[O-])c1	0%	6.3µM*	?	-6	-2	-2%
O=C(O)CCC(=O)Nc1ccc(Cc2ccc(NC(=O)CCC(=O)O)c(O)c2)cc1O	1.4µM*	-1%	-5%	4	-5	2%
COc1ccc(C2=NC(C)(C)N(CC(=O)Nc3cc(OC)cc(OC)c3)C2=O)cc1	-3%	4%	-3%	·	·	·
CC1CCN(CC(=O)Nc2ccccc2C(=O)NC2CC2)CC1	-4%	16%	1%	5	-23	-3%
CC(C)COc1cccc(C(=O)Nc2ccc(CN3CCOCC3)cc2)c1	1%	8.9µM*	-24%	13	-2	7%
N=C1/C(=C/c2ccc(-c3cccc(C(=O)O)c3)o2)C(=O)N=C2SC=C(c3ccccc3)N12	22µM*	?	?	-7	5	-6%
O=C(Nc1ccc(C(=O)N2CCCC2)cc1)C1CCC1	5%	17%	5%	-2	46	-4%
CCN(CC)CCN(C(=O)c1ccc(C(=O)OC)cc1)c1nc2ccc(Cl)cc2s1	8%	?	2%	·	·	·
CCC(Sc1nc(-c2ccccc2)c(C#N)c(=O)[nH]1)C(=O)Nc1cc(C)on1 (centres undefined)	10%	-1%	-8%	0	-71*	-6%
Cc1cc(NC(=O)CN(C)CC(=O)Nc2ccc(Cl)cc2)no1	-4%	?	-35%	11	-120*	-1%
O=C(NCc1ccccc1)C(=O)NCC(c1cccs1)S(=O)(=O)c1ccccc1 (centres undefined)	-7%	8%	3%	·	·	·
Cc1onc(-c2ccccc2)c1C(=O)N[C@@H]1C(=O)N2C1SC(C)(C)[C@@H]2C(=O)O (some centres undefined)	3%	9%	3%	-3	-2	1%
SMILES	GLS inhibitor	GLP1R inv ag	GLP1R cytotox	KCNH2 WT inh	KCNH2 3.1 inh	GLP1R ag
Cc1c(CCOC(=O)c2ccc(Cl)cc2Cl)sc[n+]1CC(=O)c1ccc(Br)cc1	5%	10µM*	?	-11	2	5%
C=CCn1c(SCC(=O)Nc2cccc(S(=O)(=O)N(C)c3ccccc3)c2)nnc1C1CC1	-8%	?	-4%	14	2	-2%
Cc1nc2ccc(S(=O)(=O)N(CC(=O)Nc3ccc(Cl)cc3)Cc3ccccc3)cc2s1	0%	-1%	-9%	·	·	·
COc1ccc([C@H]2CC(=O)C=C(c3ccccc3OC)C2)cc1OC	19%	3%	0%	-1	-10	?
COc1ccc(NC(=O)Cn2c(=O)oc3cc(S(=O)(=O)N4CCCCC4C)ccc32)cc1 (centres undefined)	3%	-2%	-4%	·	·	·
Cc1cccc(NS(=O)(=O)c2cc3c4c(c2)CCN4C(=O)CC3)c1C	7%	25%	-13%	-173*	-1	-5%
Cc1cccc(NC(=O)c2c([N+](=O)[O-])c(C(C)(C)C)nn2C)c1	-12%	5µM*	0%	3	-6	0%
Cc1ccc(-n2nc3c(=O)n(C(C)C(=O)NCCCc4ccccc4)nc(C)c3c2C)cc1 (centres undefined)	16%	5µM*	-15%	1	5	0%
COc1ccccc1CNC(=O)C1CCCN(C(=O)c2cnn(-c3ccc(F)cc3)c2-n2cccc2)C1 (centres undefined)	-3%	?	5%	·	·	-3%
CC1(C)CC(=O)C2=C(C1)Nc1ccccc1S2	10µM*	-17%	12%	-2	3	10%
COc1ccccc1NC(=O)C(C)N(C)CCOc1ccccc1 (centres undefined)	-2%	11µM*	20%	5	9	17%
CC/C=C/C(=O)N1CC2(CC(c3cccc(NC(=O)CCCCC)c3)=NO2)C[C@H]1C(N)=O (some centres undefined)	-6%	12%	-21%	-8	-20	8%
CCc1nnc2n1N(C(C)=O)C(c1ccc(C(C)(C)C)cc1)=C(C(C)=O)S2	6%	?	-29%	·	·	·
O=C(Nc1ccc(S(=O)(=O)N2CCCCC2c2cccnc2)cc1)c1ccc(Br)cc1 (centres undefined)	2%	10µM*	-19%	·	·	·
CS(=O)(=O)N(CCc1ccccc1)CC(=O)Nc1ccc(OCc2ccccc2)cc1	8%	11µM*	-1%	-3	-1	8%
